Measurements published in PubChem BioAssay (Tox21).
“And” between values parts separate entries of the source, which are not always exact repeats. Equal values may be shown once. Inconclusive results are not listed. A number with no mark means an inactive call. The source made the active and inactive calls. Calls follow the shape of the dose curve; as a rule, active = well fitted inhibition curve with a large enough effect in the repeat runs; inconclusive = weak or mixed curves; inactive = no such curve, though single readings can be large or run the other way.

molecular target: Cytochrome P450 1A2 (Homo sapiens) (UniProt P05177); experiment: Cytochrome P450 Family 1 Subfamily A Member 2 (CYP1A2) small molecule antagonists: luciferase reporter qHTS assay (AID 1671199); details: P450-Glo CYP1A2 enzyme, luciferin luminescence, 1 h; series mostly up to 115 µM; also: nearly all actives have a fitted effect of over 50% in size
Method in brief: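 Read-out is luminescence from luciferin detection reagent (20 min) proportional to CYP1A2 activity; compounds in DMSO preincubated 10 min with enzyme and proluciferin substrate, then NADPH regeneration solution, 1 h, room temperature.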
% is scaled to controls: 0 for no effect and ±100 for the full control effect; potency is read from the fitted curve at half-maximal effect.

Chain of Cytochrome P450 1A2 (Homo sapiens) (P05177 whole entry, looked up): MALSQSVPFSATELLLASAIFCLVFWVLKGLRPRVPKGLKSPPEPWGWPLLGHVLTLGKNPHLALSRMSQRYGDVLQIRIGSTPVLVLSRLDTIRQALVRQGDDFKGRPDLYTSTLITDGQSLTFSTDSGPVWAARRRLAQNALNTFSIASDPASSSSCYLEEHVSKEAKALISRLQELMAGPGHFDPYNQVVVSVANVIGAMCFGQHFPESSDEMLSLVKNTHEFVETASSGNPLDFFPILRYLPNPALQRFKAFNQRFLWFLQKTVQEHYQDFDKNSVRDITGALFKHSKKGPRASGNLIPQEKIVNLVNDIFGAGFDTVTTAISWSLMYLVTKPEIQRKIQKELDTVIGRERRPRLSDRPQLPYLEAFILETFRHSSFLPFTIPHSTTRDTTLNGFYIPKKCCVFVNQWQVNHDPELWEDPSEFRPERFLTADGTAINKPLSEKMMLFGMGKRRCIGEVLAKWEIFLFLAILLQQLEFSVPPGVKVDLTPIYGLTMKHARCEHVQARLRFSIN

Row | SMILES | Potency | activity change, negative = inhibition
1 | COCC(=O)O[C@]1(CCN(C)CCCc2nc3ccccc3[nH]2)CCc2cc(F)ccc2[C@@H]1C(C)C | inactive | –
2 | CC(C)=CCCC(C)CCOC(=O)C(C)C (stereo not drawn) | inactive | –
3 | Cc1oc(-c2ccccc2)nc1CCOc1ccc(C[C@H](Nc2ccccc2C(=O)c2ccccc2)C(=O)O)cc1 | inactive | –
4 | Oc1ccc(-c2ccc(O)cc2)cc1 | 28.4 µM (active) | –
5 | C=C[C@](C)(O)CC[C@@H]1[C@@]2(C)CCCC(C)(C)[C@@H]2CC[C@@]1(C)O | 31.7 µM (active) | –
6 | O=C1C=CC(=O)N1c1ccccc1 | 20 µM (active) | –
7 | CCOCN(C(=O)CS(=O)(=O)O)c1c(C)cccc1CC | inactive | –
8 | CCc1cccc(C)c1 | inactive | –
9 | CS(C)(=O)=O | inactive | –
10 | CCCCCCOc1cc(C)c(O)c(C)c1C | 11.4 µM (active) | –
11 | O=C(O)CCn1c2c(c3ccccc31)C[C@H](NS(=O)(=O)c1ccc(F)cc1)CC2 | inactive | –
12 | CC(=O)Oc1ccc(C2(c3ccc(OC(C)=O)cc3)Oc3ccccc3NC2=O)cc1 | inactive | –
13 | CCCCCCCCCCCCCC[n+]1ccccc1 | 71 µM (active) | –
14 | O=C1NCCN1CCN1CCC(c2cn(-c3ccc(F)cc3)c3ccc(Cl)cc23)CC1 | inactive | –
15 | CCC(C)c1ccccc1 (stereo not drawn) | inactive | –
16 | CCN(CC)CCSC(=O)C(c1ccccc1)c1ccccc1 | 15.5 µM (active) | –
17 | Cc1cnccn1 | inactive | –
18 | COc1cc(C(C)C)c2c(c1)S(=O)(=O)N(COc1cc(=O)n3cccc(OCCN4CCCCC4)c3n1)C2=O | – | -18.4% [at 23.6 µM]
19 | CCCCOCC | inactive | –

Row | SMILES | Potency | activity change, negative = inhibition
20 | CC(C)c1ccc(O)c(C(C)C)c1 | 31.7 µM (active) | –
21 | CCCCCCCC(C)=O | 35.6 µM (active) | –
22 | CCCCCCCOC(=O)c1ccc(O)cc1 | 5.64 µM (active) and 20 µM (active) | –
23 | CCOC(/C=C(\C)CCC=C(C)C)OCC | inactive | –
24 | CCCC(O)C(O)CO (stereo not drawn) | inactive | –
25 | COc1ccccc1OCCNCC(O)COc1cccc2[nH]c3ccccc3c12 (stereo not drawn) | 8.12 µM (active) | –
26 | CCCCNc1c(C(=O)OCC)c(C)nc2c1cnn2CC | 2.75 µM (active) | –
27 | CCCCCCOc1ccc(O)cc1 | 39.9 µM (active) | –
28 | Cc1c(-c2ccc(O)cc2)n(Cc2ccc(OCCN3CCCCCC3)cc2)c2ccc(O)cc12 | inactive | –
29 | CC1=CP(=O)(c2ccccc2)CC1 (stereo not drawn) | inactive | –
30 | CCCC(CC)CCCCCCCN (stereo not drawn) | 5.15 µM (active) | –
31 | CNC(=O)c1cc(Oc2ccc(NC(=O)Nc3ccc(Cl)c(C(F)(F)F)c3)cc2)ccn1 | inactive | –
32 | NC(=O)c1ccccc1N | 31.9 µM (active) | –
33 | O=C(O)CC(=O)O | 63.4 µM (active) | –
34 | CC(NCCC(c1ccccc1)c1ccccc1)c1ccccc1 (stereo not drawn) | inactive | –
35 | C=CC(C)(CCC=C(C)C)OC(=O)/C=C/c1ccccc1 (stereo not drawn) | 31.7 µM (active) | –
36 | C/C=C/C(=O)Oc1c(CCCCCC(C)C)cc([N+](=O)[O-])cc1[N+](=O)[O-] | 25.2 µM (active) | –
37 | CCCCCCCC/C=C\CCCCCCCC(=O)OCCOC(=O)CCCCCCC/C=C\CCCCCCCC | 52.2 µM (active) | –
38 | CCN(CC)c1ccc(N)cc1 | 41 µM (active) | –
